The text below walks through data of PubChem BioAssay (NCI).

“And” between values parts separate entries of the source, which are not always exact repeats. Identical values can stand only once. This is part of a sample that, as a whole, favours compounds with a hit. Of some 83,000 tested, about 20% had one in any assay.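 48-hour exposure, single concentration, 96-well plates; percent growth endpoint where 0 means no net growth. Active: below 10.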 The source made the active and inactive calls.

Among the test systems are HCT-15 colon; HT29 colon; SNB-75 CNS; SNB-19 CNS; U251 CNS; PC-3 prostate; SK-MEL-5 melanoma; UACC-62 melanoma; LOX IMVI melanoma; SK-MEL-28 melanoma; SK-MEL-2 melanoma; EKVX NSCLC; SN12C renal; UO-31 renal; TK-10 renal; ACHN renal; CAKI-1 renal; A498 renal; CCRF-CEM leukemia; MOLT-4 leukemia.
Common to all, as to assay: NCI-60 one-dose screen, 48 h (100 = growth as untreated, 0 = no growth, -100 = all killed)
Holding throughout (conditions): 10 µM unless noted

Turning to `COc1ccc2sc(NC(=O)CCCCCCNC(=O)C(O)(O)C(F)(F)F)nc2c1`, the growth is 5.37% (active) with HCT-15 colon; 5.06% (active) with HT29 colon; 41.4% (inactive) in the assay with SNB-75 CNS; 15.9% (inactive) with SNB-19 CNS; -51.5% (active) in the assay on U251 CNS; 34.1% (inactive) in the assay on PC-3 prostate. Also, the growth in the assay with SK-MEL-5 melanoma was -82.2% (active); in the assay on UACC-62 melanoma, -64.6% (active); in the assay with LOX IMVI melanoma it was -81% (active); in the assay on SK-MEL-28 melanoma, 1.51% (active); in the assay on SK-MEL-2 melanoma, -17.5% (active); in the assay with EKVX NSCLC, 23.3% (inactive). The growth with SN12C renal was 10.5% (inactive); with UO-31 renal, -13.7% (active); in the assay on TK-10 renal, -12.4% (active); in the assay with ACHN renal, -26.8% (active); in the assay on CAKI-1 renal it was -16.3% (active); in the assay with A498 renal it was -35.2% (active). Moreover, the figures for the growth in the assay with CCRF-CEM leukemia and in the assay on MOLT-4 leukemia were 24.6% (inactive) and 13% (inactive), respectively.
Turning to `Cc1ccc2c(n1)C(=O)C(Cl)=C(Nc1ccc(C(C)C)cc1)C2=O`, the growth was -60.1% (active) with HCT-15 colon; 102% (inactive) with HT29 colon; 109% (inactive) with SNB-75 CNS; 75.4% (inactive) with SNB-19 CNS; 70.2% (inactive) with U251 CNS; 54% (inactive) in the assay with PC-3 prostate. Moreover, the growth in the assay on SK-MEL-5 melanoma is 37.3% (inactive); in the assay on UACC-62 melanoma it was 86.3% (inactive); in the assay with LOX IMVI melanoma, -66.3% (active); in the assay with SK-MEL-28 melanoma, 6.95% (active); in the assay with SK-MEL-2 melanoma it was 71.2% (inactive); in the assay with EKVX NSCLC, -0.749% (active). Besides, the growth in the assay on SN12C renal is 46.4% (inactive); in the assay with UO-31 renal, -65.3% (active); in the assay with TK-10 renal it was 145% (inactive); in the assay with ACHN renal it was -77.2% (active); in the assay with CAKI-1 renal, 77.3% (inactive); in the assay on A498 renal it was 133% (inactive). The growth was 3.85% (active) in the assay with CCRF-CEM leukemia and 4.3% (active) in the assay on MOLT-4 leukemia.
Regarding `CC(C)(C)OC(=O)NCc1ccc(CNc2c([N+](=O)[O-])cnc3ccccc23)cc1`, the growth in the assay with HCT-15 colon was 74% (inactive); in the assay on HT29 colon, 83.8% (inactive); in the assay on SNB-75 CNS it was 57.1% (inactive); in the assay with SNB-19 CNS, 70.8% (inactive); in the assay with U251 CNS it was 87.4% (inactive); in the assay on PC-3 prostate it was 68.9% (inactive). For the same molecule, the growth is 2.87% (active) in the assay with SK-MEL-5 melanoma; 58.4% (inactive) with UACC-62 melanoma; 35.4% (inactive) in the assay on LOX IMVI melanoma; 89.4% (inactive) in the assay with SK-MEL-28 melanoma; 29.7% (inactive) with SK-MEL-2 melanoma; 44.2% (inactive) in the assay on EKVX NSCLC. For the same molecule, the growth was 75.9% (inactive) in the assay with SN12C renal; 50.3% (inactive) in the assay with UO-31 renal; 80.4% (inactive) in the assay with TK-10 renal; 61.1% (inactive) with ACHN renal; 67.1% (inactive) in the assay with CAKI-1 renal; 36.2% (inactive) in the assay with A498 renal. For the same molecule, the growth was 59.8% (inactive) in the assay with CCRF-CEM leukemia and 34.4% (inactive) in the assay with MOLT-4 leukemia.
For `CSc1ccc(/C(=N/N=C(N)N)c2ccc(F)cc2)cc1`, the growth with HCT-15 colon was 6.59% (active); in the assay on HT29 colon, 4.2% (active); in the assay on SNB-75 CNS it was 44.2% (inactive); in the assay on SNB-19 CNS, 25.7% (inactive); with U251 CNS, 11.2% (inactive); with PC-3 prostate, 20% (inactive). In addition, the growth in the assay with SK-MEL-5 melanoma is -11.3% (active); in the assay on UACC-62 melanoma it was 36.2% (inactive); in the assay with LOX IMVI melanoma it was 5.46% (active); in the assay with SK-MEL-28 melanoma, 60.9% (inactive); in the assay with SK-MEL-2 melanoma it was 48.6% (inactive); in the assay with EKVX NSCLC, 36.6% (inactive). In addition, the growth in the assay on SN12C renal is 36.9% (inactive); with UO-31 renal, 30.5% (inactive); with TK-10 renal, 39.1% (inactive); in the assay with ACHN renal, 35.8% (inactive); in the assay on CAKI-1 renal, 15.6% (inactive); with A498 renal it was 5.39% (active). Besides, the growth was 5.74% (active) in the assay on CCRF-CEM leukemia and -2.76% (active) in the assay on MOLT-4 leukemia.
With `CC(C)Sc1nc(-c2ccccc2)c(C#N)c(N2CCOCC2)n1`, the growth in the assay with HCT-15 colon was 80.2% (inactive); in the assay with HT29 colon, 71.8% (inactive); with SNB-75 CNS, 9.58% (active); with SNB-19 CNS it was 69% (inactive); in the assay on U251 CNS, 44.8% (inactive); in the assay with PC-3 prostate, 82% (inactive). The growth with SK-MEL-5 melanoma is 95.5% (inactive); in the assay with UACC-62 melanoma it was 91.7% (inactive); in the assay on LOX IMVI melanoma it was 35.6% (inactive); in the assay with SK-MEL-28 melanoma it was 88.6% (inactive); with SK-MEL-2 melanoma, 128% (inactive); in the assay on EKVX NSCLC, 69.8% (inactive). For the same molecule, the growth in the assay on SN12C renal is 28.1% (inactive); in the assay with UO-31 renal, 17.9% (inactive); with TK-10 renal, 106% (inactive); in the assay on ACHN renal it was -6.39% (active); with CAKI-1 renal, 52.1% (inactive); in the assay on A498 renal it was 65.6% (inactive). Further, the results for the growth in the assay with CCRF-CEM leukemia and in the assay on MOLT-4 leukemia were 75.3% (inactive) and 93.5% (inactive), respectively.
As for `COc1cc(-c2nc(-c3ccccc3)[nH]c2-c2ccnc(NCCCNS(=O)(=O)c3ccc(C(F)(F)F)cc3)n2)ccc1Cl`, the growth in the assay on HCT-15 colon is 14.3% (inactive) and 22.5% (inactive); in the assay on HT29 colon it was 43.9% (inactive) and 17.9% (inactive); with SNB-75 CNS, 58.6% (inactive) and 67.5% (inactive); in the assay with SNB-19 CNS, 57.1% (inactive) and 54.1% (inactive); with U251 CNS, 40.7% (inactive) and 39.8% (inactive); in the assay with PC-3 prostate, 15.4% (inactive) and 20.3% (inactive). Also, the growth with SK-MEL-5 melanoma is 22.4% (inactive) and 52.3% (inactive); in the assay with UACC-62 melanoma, 56% (inactive) and 44.9% (inactive); in the assay with LOX IMVI melanoma it was 18.1% (inactive) and 47.6% (inactive); in the assay with SK-MEL-28 melanoma it was 63.1% (inactive) and 44.4% (inactive); in the assay with SK-MEL-2 melanoma it was 74.8% (inactive) and 43.8% (inactive); with EKVX NSCLC, 30% (inactive) and 44.9% (inactive). Besides, the growth was 49.4% (inactive) and 49.5% (inactive) in the assay with SN12C renal; 46.5% (inactive) and 35.4% (inactive) in the assay with UO-31 renal; 79.1% (inactive) and 61.2% (inactive) in the assay with TK-10 renal; 33.3% (inactive) and 32.6% (inactive) in the assay on ACHN renal; 31.2% (inactive) and 35.4% (inactive) in the assay on CAKI-1 renal; 40% (inactive) and 64.3% (inactive) in the assay with A498 renal. The growth with CCRF-CEM leukemia was 6.64% (active) and 21.7% (inactive); with MOLT-4 leukemia, -4.06% (active) and 16.3% (inactive).
As to `O=C(CSc1nc2ccccc2c(=O)n1CCc1ccccc1)Nc1ccc(S(=O)(=O)Nc2ccc(Cl)nn2)cc1`, the growth is 92.4% (inactive) with HCT-15 colon; 117% (inactive) in the assay on HT29 colon; 78.7% (inactive) in the assay on SNB-75 CNS; 92.2% (inactive) in the assay on SNB-19 CNS; 92.9% (inactive) with U251 CNS; 89.3% (inactive) in the assay on PC-3 prostate. For the same molecule, the growth is 98.6% (inactive) in the assay with SK-MEL-5 melanoma; 84.6% (inactive) in the assay with UACC-62 melanoma; 96.1% (inactive) with LOX IMVI melanoma; 108% (inactive) with SK-MEL-28 melanoma; 111% (inactive) with SK-MEL-2 melanoma; 86.9% (inactive) with EKVX NSCLC. In addition, the growth was 94.9% (inactive) in the assay with SN12C renal; 65.1% (inactive) in the assay on UO-31 renal; 149% (inactive) in the assay on TK-10 renal; 90.6% (inactive) in the assay on ACHN renal; 75.1% (inactive) in the assay on CAKI-1 renal; 107% (inactive) in the assay with A498 renal. Besides, the growth with CCRF-CEM leukemia is 99.2% (inactive); in the assay on MOLT-4 leukemia, 99.8% (inactive).
For the molecule `Cc1ccc(-c2csc(N/N=C/c3cccs3)n2)cc1`, the growth in the assay on HCT-15 colon was 59.1% (inactive); in the assay with HT29 colon, 99.4% (inactive); with SNB-75 CNS it was 81.9% (inactive); in the assay on SNB-19 CNS, 101% (inactive); in the assay with U251 CNS, 85.8% (inactive); in the assay on PC-3 prostate it was 68.2% (inactive). Further, the growth is 72.8% (inactive) in the assay on SK-MEL-5 melanoma; 88.9% (inactive) in the assay on UACC-62 melanoma; 94.5% (inactive) in the assay on LOX IMVI melanoma; 102% (inactive) with SK-MEL-28 melanoma; 111% (inactive) with SK-MEL-2 melanoma; 65.2% (inactive) in the assay on EKVX NSCLC. In addition, the growth is 100% (inactive) in the assay on SN12C renal; 75.1% (inactive) in the assay with UO-31 renal; 151% (inactive) in the assay with TK-10 renal; 90.4% (inactive) with ACHN renal; 87.4% (inactive) with CAKI-1 renal; 116% (inactive) in the assay with A498 renal. In addition, the growth was 91.9% (inactive) in the assay on CCRF-CEM leukemia and 86.7% (inactive) in the assay with MOLT-4 leukemia.
